Each structure is given as a SMILES string. Active and inactive are the calls of the source.

The values that follow come from PubChem BioAssay.

Assay [1] in a line: optical density shifts of acrAB sulA E. coli – strain DRC41, OD650, 48 h, E. coli filamentation inducer project, primary screen (AID 1152).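 Also: E. coli MC1000 strain DRC41 lacking acrAB efflux pump and sulA.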 The note with it: higher = more signal, called active from +8 up or from −8 down.
The nature of assay [2]: probe aLefty1 binding on compound microarray – biochemical, small-molecule microarray, 635/667 nm fluorescence, primary screen (AID 1153).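 Also: score merges spot fluorescence with signal-to-noise ratio from the scanned slide images.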 The following applies: higher = more signal.
Assay [3] in a line: plasmodial surface anion channel blockers, osmotic lysis – cell-based, P. falciparum Indochina, OD700, 1 h, primary screen (AID 1154). The following applies: P. falciparum Indochina infected RBC osmotic lysis, higher = more signal, called active from +8 up or from −8 down.
The nature of assay [4]: plasmodial surface anion channel blockers, osmotic lysis – cell-based, P. falciparum Indochina, OD700, 2 h, primary screen (AID 1155).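 Also: lysis reports solute entry through the parasite surface anion channel PSAC.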 The following applies: P. falciparum Indochina infected erythrocytes, higher = more signal, called active from +8 up or from −8 down.
Assay [5] is described as follows: changes in parasitized red cell lysis, either direction – P. falciparum Indochina, OD700, 3 h, PSAC antagonist project, primary screen (AID 1156). The following applies: P. falciparum-infected erythrocytes, osmotic lysis, higher = more signal, called active from +8 up or from −8 down.
Assay [6] can be described thus: plasmodial surface anion channel blockers, osmotic lysis – cell-based, P. falciparum Indochina, OD700, 18 h, primary screen (AID 1157). The note with it: P. falciparum Indochina infected erythrocytes, osmotic lysis OD700, 18 h; higher = more signal, called active from +8 up or from −8 down.
Assay [7] is described as follows: S6 kinase pathway phospho-S6 level changes – cell-based, A549, cytoblot, luminescence, serum-stimulated, primary screen (AID 1158).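 Also: serum-stimulated A549 lung adenocarcinoma cells; signal is phosphorylated S6 detected by cytoblot immunostaining with HRP secondary.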 The following applies: 5 h, higher = more signal.
In assay [8] the target is NADPH oxidase 2 (Homo sapiens) (UniProt P04839). The experiment in a line: compounds shifting NOX2 Amplex Red fluorescence – cell-based, HEK293-NOX2, PMA-stimulated, NOX inhibitor project, primary screen (AID 1159). Also: test concentration not given here. The note with it: 45 min, higher = more signal, called active from +8 up or from −8 down.
Assay [9] deals with NADPH oxidase 4 (Homo sapiens) (UniProt Q9NPH5). The experiment in a line: compounds shifting NOX4 Amplex Red fluorescence – cell-based, HEK293-NOX4, tetracycline-induced, NOX inhibitor project, primary screen (AID 1160). The following applies: HEK293-NOX4, Amplex Red H2O2 fluorescence, 45 min; higher = more signal, called active from +8 up or from −8 down.
Assay [10] concerns the target NADPH oxidase 5 (Homo sapiens) (UniProt Q96PH1). The experiment in a line: compounds shifting NOX5 Amplex Red fluorescence – cell-based, HEK293-NOX5, NOX inhibitor project, primary screen (AID 1161). The following applies: HEK293-NOX5, ionomycin, 45 min, higher = more signal.

Sequence of NADPH oxidase 2 (Homo sapiens) (P04839 whole entry, looked up): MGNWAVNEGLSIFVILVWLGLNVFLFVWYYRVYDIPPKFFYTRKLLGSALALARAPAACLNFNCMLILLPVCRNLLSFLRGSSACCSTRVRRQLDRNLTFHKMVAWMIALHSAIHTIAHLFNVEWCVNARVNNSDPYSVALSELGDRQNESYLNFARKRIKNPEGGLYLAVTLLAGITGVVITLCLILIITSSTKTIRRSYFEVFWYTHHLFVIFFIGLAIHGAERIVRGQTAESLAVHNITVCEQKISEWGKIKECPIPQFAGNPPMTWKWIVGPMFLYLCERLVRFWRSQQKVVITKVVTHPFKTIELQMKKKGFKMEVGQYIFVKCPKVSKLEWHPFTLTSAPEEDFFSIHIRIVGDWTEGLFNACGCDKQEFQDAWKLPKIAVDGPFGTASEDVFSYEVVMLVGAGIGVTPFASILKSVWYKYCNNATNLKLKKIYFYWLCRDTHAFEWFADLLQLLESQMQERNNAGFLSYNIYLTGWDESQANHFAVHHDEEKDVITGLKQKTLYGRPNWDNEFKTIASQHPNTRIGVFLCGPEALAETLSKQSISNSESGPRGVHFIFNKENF
Sequence of NADPH oxidase 5 (Homo sapiens) (Q96PH1 whole entry, looked up): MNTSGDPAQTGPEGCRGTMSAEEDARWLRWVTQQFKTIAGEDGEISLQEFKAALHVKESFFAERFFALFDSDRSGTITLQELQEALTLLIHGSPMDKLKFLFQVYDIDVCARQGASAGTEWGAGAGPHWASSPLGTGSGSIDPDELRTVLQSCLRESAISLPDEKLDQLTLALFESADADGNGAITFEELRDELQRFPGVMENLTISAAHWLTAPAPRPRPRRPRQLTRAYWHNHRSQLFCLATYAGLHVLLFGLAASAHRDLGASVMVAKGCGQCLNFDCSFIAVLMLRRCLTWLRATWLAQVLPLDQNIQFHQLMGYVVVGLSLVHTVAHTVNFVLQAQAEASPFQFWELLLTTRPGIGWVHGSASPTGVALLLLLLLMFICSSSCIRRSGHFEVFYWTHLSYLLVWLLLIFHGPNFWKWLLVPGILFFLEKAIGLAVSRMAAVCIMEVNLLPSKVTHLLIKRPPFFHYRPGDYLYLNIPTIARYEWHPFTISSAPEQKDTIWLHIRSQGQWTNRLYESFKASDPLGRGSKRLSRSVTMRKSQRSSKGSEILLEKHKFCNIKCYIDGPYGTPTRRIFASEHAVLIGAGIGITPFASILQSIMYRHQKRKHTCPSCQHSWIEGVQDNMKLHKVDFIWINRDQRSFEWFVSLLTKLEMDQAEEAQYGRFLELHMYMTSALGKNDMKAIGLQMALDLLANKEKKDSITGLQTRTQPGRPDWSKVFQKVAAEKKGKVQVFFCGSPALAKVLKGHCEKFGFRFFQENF
Sequence of NADPH oxidase 4 (Homo sapiens) (Q9NPH5 whole entry, looked up): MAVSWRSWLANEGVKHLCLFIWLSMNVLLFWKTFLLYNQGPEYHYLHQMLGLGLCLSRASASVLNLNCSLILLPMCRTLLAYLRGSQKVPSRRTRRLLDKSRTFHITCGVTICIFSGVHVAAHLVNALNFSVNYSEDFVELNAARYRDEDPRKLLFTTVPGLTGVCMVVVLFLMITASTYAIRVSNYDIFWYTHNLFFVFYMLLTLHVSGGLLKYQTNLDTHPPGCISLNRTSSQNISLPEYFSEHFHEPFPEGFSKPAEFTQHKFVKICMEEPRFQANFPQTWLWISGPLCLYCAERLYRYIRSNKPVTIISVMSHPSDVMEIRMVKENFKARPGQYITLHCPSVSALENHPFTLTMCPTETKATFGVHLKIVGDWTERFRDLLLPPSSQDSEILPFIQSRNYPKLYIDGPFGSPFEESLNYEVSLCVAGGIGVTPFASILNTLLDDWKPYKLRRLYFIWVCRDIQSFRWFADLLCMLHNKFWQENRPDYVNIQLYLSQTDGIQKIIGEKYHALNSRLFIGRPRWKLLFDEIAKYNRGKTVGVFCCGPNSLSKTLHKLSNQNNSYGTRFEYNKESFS

For `CN1C(=O)C2C=CC(C(O)C3CCCCC3)N(Nc3ccc([N+](=O)[O-])cc3[N+](=O)[O-])C2C1=O` (stereo not given), the z-score was -1.06 (inactive) in assay [1]; 1.72 (inactive) in assay [3]; 0.519 (inactive) in [4]; -0.226 (inactive) in assay [5]; 0.532 (inactive) in assay [6]; -0.511 in [7]. Moreover, the z-score is -1.18 (inactive) in assay [8], 0.889 (inactive) in assay [9] and 0.414 in assay [10]. Besides, in assay [2], the composite z-score worked out at 0.181.

On to `COCCOC(=O)N1C(=O)[C@@]2(c3cc(C#CC4=CCCCC4)ccc31)[C@H](c1ccc(O)cc1)N1[C@H](c3ccccc3)[C@H](c3ccccc3)OC(=O)[C@H]1[C@@H]2C(N)=O`, for which the z-score in assay [1] is -0.623 (inactive); in assay [3], 2.57 (inactive); in [4] it was -0.403 (inactive); in [5] it was 0.193 (inactive); in assay [6], -0.104 (inactive); in assay [7], -0.0587. Further, the results for the z-score in [8], in assay [9] and in assay [10] were 0.823 (inactive), 0.748 (inactive) and 1.03, respectively. Also, the composite z-score in [2] was -0.523.

`C=CCNC(=O)[C@@H]1[C@H]2C(=O)O[C@H](c3ccccc3)[C@H](c3ccccc3)N2[C@H](c2ccc(OCCO)cc2)[C@@]12C(=O)Nc1ccc(C#Cc3ccc(OC)cc3)cc12`: the z-score was 0.411 (inactive) in assay [1]; 3.18 (inactive) in [3]; 1.46 (inactive) in assay [4]; 0.931 (inactive) in [5]; 0.677 (inactive) in assay [6]; 0.278 in [7]. Moreover, the z-score in assay [8] is 1.04 (inactive); in assay [9], -1.11 (inactive); in assay [10], 0.959. This compound displayed a composite z-score in assay [2] of 0.498.

`COc1ccc(C(O)C2C=CC3C(=O)N(c4ccccc4)C(=O)C3N2Nc2ccc(C(C)C)cc2)cc1OCc1ccccc1` (stereo not given): the z-score in [1] is -3.31 (inactive); in assay [3], 2.07 (inactive); in assay [4], 1.62 (inactive); in assay [5], -0.167 (inactive); in assay [6], 1.47 (inactive); in [7] it was -0.951. Also, the z-score is 0.506 (inactive) in [8], -2.55 (inactive) in assay [9] and -1.22 in assay [10]. The same compound showed a composite z-score in assay [2] of 0.129.

Turning to `O=C1NC(=O)C2C1C=CC(C(O)Cc1ccccc1)N2Nc1ccc(Cl)cc1Cl` (stereo not given), the z-score was -0.78 (inactive) in assay [1]; 4.35 (inactive) in assay [3]; 0.953 (inactive) in assay [4]; 0.273 (inactive) in assay [5]; 1.15 (inactive) in [6]; -0.834 in assay [7]. Besides, the z-score was -1.28 (inactive) in assay [8], -5.02 (inactive) in [9] and -1.9 in [10]. For the same compound, the composite z-score in assay [2] amounted to 0.599.

Turning to `[N-]=[N+]=NCc1ccccc1[C@@H]1OC(c2ccc(OCCCO)cc2)=N[C@]1(CCS(=O)(=O)c1ccccc1)C(=O)NCCN1CCOCC1`, the z-score in assay [1] is 0.36 (inactive); in assay [3], 24 (active); in [4] it was 6.42 (inactive); in [5] it was 0.854 (inactive); in assay [6], 0.763 (inactive); in assay [7], -0.291. For the same compound, the results for the z-score in assay [8], in [9] and in assay [10] were 0.961 (inactive), 1.92 (inactive) and 2.34, respectively. In addition, the composite z-score in assay [2] turned out to be 0.461.

With `O=C1c2ccccc2[C@@]2(Cc3ccccc3N(CCN3CCOCC3)C2=O)[C@H](c2ccc(CO)cc2)N1Cc1ccccc1`, the z-score in [1] is 1.04 (inactive); in assay [3], 0.884 (inactive); in assay [4] it was -0.273 (inactive); in [5] it was -0.378 (inactive); in assay [6], 0.646 (inactive); in assay [7], 0.215. The z-score is 0.0706 (inactive) in assay [8], -0.582 (inactive) in assay [9] and -0.606 in [10]. The composite z-score in assay [2] is -0.0479.

Take `COC(=O)[C@@]1(Cc2ccc(F)cc2)[C@H]2c3cc(C(=O)N4CCCC4)n(Cc4cc(C)n(C)n4)c3C[C@H]2CN1C(=O)c1ccccc1`: the z-score was -0.859 (inactive) in assay [1]; 2.02 (inactive) in assay [3]; 0.0953 (inactive) in assay [4]; 0.424 (inactive) in [5]; 0.742 (inactive) in assay [6]; -0.301 in assay [7]. For the same compound, the z-score was 1.16 (inactive) in [8], 0.368 (inactive) in assay [9] and -0.196 in assay [10]. In assay [2], this compound yielded a composite z-score of 0.291.

Consider `C=C/C=C/[C@H]1C(=C)CN([C@@H](Cc2ccccc2)C(=O)OC)[C@@H]1[C@H](O)Cc1ccccc1`, for which the z-score in assay [1] was 0.297 (inactive); in assay [3], 1.09 (inactive); in [4], 0.804 (inactive); in assay [5], -0.207 (inactive); in [6], 0.257 (inactive); in assay [7], -0.344. For the same compound, the values for the z-score in assay [8], in [9] and in assay [10] were -0.66 (inactive), -0.432 (inactive) and -0.723, respectively. Further, the composite z-score in [2] is -0.239.

Consider `COCC(=C=CC[C@H](O)c1ccccc1OCCO)C[C@H](O)c1cc(Cl)cc(Cl)c1O`, for which the z-score in assay [1] is -0.381 (inactive); in assay [3], 7.9 (inactive); in assay [4], 8.65 (active); in [5], -9.18 (active); in [6], 3.52 (inactive); in [7], -0.539. The z-score in assay [8] was -5.19 (inactive); in [9] it was -2.45 (inactive); in assay [10], -3.1. The compound further had a composite z-score in [2] of 0.233.
